Laboratory results reported in the supplement of paper PMC6555819.

Experiments:
Experiment in all cases: PBM binding z-score (relative to random genomic background probes); higher = stronger binding; sequences stand for … in GC…GCGATTGACAGCGTAGAATGAAGG
[1] = tested on: PPARg:RXRa DBDmut IVT, anti-RXR (DBD mutation: RXRa K156A/R161A, NR concentration 270 nM, RXRa partner concentration 90 nM)
How it was run: (§1)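 The probes on custom Agilent 4×180K protein-binding microarrays were double-stranded, with 34-nt variable regions bearing direct-repeat seeds, single-nucleotide variants, half-site ablations and random human genomic background sequences. Incubation lasted 1 h with ligand-free nuclear receptor dimers in PBS pH 7.4, 2% milk, 0.02% Triton X-100, 1 mM DTT, 0.2 mg/mL BSA and 0.4 mg/ml salmon testes DNA. Antibodies against each partner (one per run) detected bound dimers, and fluorescence scans were regression-normalized. Binding z-scores take the random background probes as reference.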

[2] = tested on: PPARg:RXRa IVT, anti-PPARg (NR concentration 270 nM, RXRa partner concentration 90 nM)
How it was run: as §1

[3] = tested on: PPARg DBDmut:RXRa IVT, anti-PPARg (DBD mutation: PPARg1 K132A/R137A, NR concentration 270 nM, RXRa partner concentration 90 nM)
How it was run: as §1

[4] = tested on: PPARg DBDmut IVT, anti-PPARg (DBD mutation: PPARg1 K132A/R137A, NR concentration 270 nM)
How it was run: as §1

[5] = tested on: PPARg homodimer (NR concentration 180 nM)
How it was run: as §1

[6] = tested on: PXR:RXRa (NR concentration 270 nM, RXRa partner concentration 90 nM)
How it was run: as §1

[7] = tested on: PXR homodimer (NR concentration 270 nM)
How it was run: as §1

[8] = tested on: RARa:RXR (NR concentration 270 nM, RXRa partner concentration 90 nM)
How it was run: as §1

[9] = tested on: RARa homodimer (NR concentration 270 nM)
How it was run: as §1

[10] = tested on: RARb:RXRa (NR concentration 270 nM, RXRa partner concentration 90 nM)
How it was run: as §1

Sequence | PBM binding z-score [1] | PBM binding z-score [2] | PBM binding z-score [3] | PBM binding z-score [4] | PBM binding z-score [5] | PBM binding z-score [6] | PBM binding z-score [7] | PBM binding z-score [8] | PBM binding z-score [9] | PBM binding z-score [10]
ACTTACGGGTCAACGAGATTATAGCACGCGTATA | 3.56 | 4.11 | 1.69 | 2.1 | 2.79 | 3.31 | 0.376 | 4.37 | 1.47 | 4.23
CCGACTGGGGCAGAAAGGCTACCATACCATCCGG | 0.897 | 0.918 | -0.746 | -1.37 | -0.0679 | -0.836 | -0.377 | -0.589 | 0.0496 | 0.362
CCTAGCAGGCCAATCTGGGTCACTCATGGCTTGA | 4.04 | 4.89 | -0.176 | -0.808 | 0.139 | 0.641 | -0.181 | 0.915 | -0.68 | 1.44
CCTACTGGGCCATTCAGCGGTCATTGATCATATG | 4.3 | 3.25 | 0.0512 | -0.76 | 0.303 | -0.111 | -0.0854 | 0.0105 | 0.0285 | 1.2
CCTAGTTGATCAAGGTCACACACGCTATAGGTAC | 2.26 | 3.44 | 1.49 | 1.07 | 3.39 | 4.28 | 3.62 | 4.24 | 2.05 | 3.95
CCTACTGGCCCAAGGTCATTGATCAGTCAAAGCA | -0.104 | 1.17 | -0.998 | -0.271 | 2.64 | 3.52 | 1.68 | 3.36 | 0.651 | 3.4
CTCGAAAGGTCGTGCTCTGGTGAGTATACCAAAC | 1.12 | 1.7 | 0.0542 | 0.48 | 1.41 | 2.92 | -0.238 | 3.6 | 0.169 | 3.86
ATCGAAAGGACGAGGTGAGTATAGAGAAAGGGAA | 0.186 | 0.649 | 0.713 | 0.658 | 0.139 | -0.25 | 0.286 | 0.04 | 0.504 | 1.31
CCGACTGGCGCAAGGTTACCATAACGCACAGCCA | 0.00884 | -0.432 | -1.08 | -0.725 | 0.0939 | 0.262 | -0.271 | 0.604 | -0.0192 | 0.871
TCTTGTACATCAACAGGAGGTTAAGAAAGATCGA | 1.52 | 0.927 | 1.32 | 1.51 | -0.544 | 0.873 | 0.161 | 1.09 | 0.409 | 0.66
TAGCCTAGGTCAGACCGGGCCAGTATACGCTATA | 0.42 | 1.13 | -0.551 | -1.06 | 0.235 | 0.913 | -0.412 | 1.14 | -1.16 | 3
CCTTACGGGTCAAGGTTAAAGCACGGGTGGTACG | 1.83 | 3.82 | 0.996 | 0.275 | 3.27 | 3.65 | 0.419 | 4.78 | 1.39 | 4.12
TCTCGGAGGACACGAAAGGTCAGACCTCGACATC | 1.73 | 1.54 | 0.0109 | -0.512 | 2.48 | 4.1 | 0.547 | 4.15 | 1.09 | 4.28
GCATATAGGTAATACAAGCTGAAAGTCCGATTGT | 3.93 | 2.4 | 0.865 | 0.595 | 0.219 | -0.13 | -0.000493 | 0.243 | 0.388 | -0.475
CCTCCAAGGTCAAGGTCAGTGAAAGAGACTCGAA | 2.84 | 4.47 | 0.309 | -0.405 | 3.87 | 4.83 | 1.54 | 5.14 | 2.11 | 5.8
CCTGCTAGGTCATTGTCAGCTAATCTACAGTATG | 4.13 | 3.2 | 0.372 | 0.337 | 0.865 | 1.12 | -0.0805 | 1.77 | 0.00948 | 3.55
CCTACTGGGCCCTCAGGTCATTGATATCAACGTT | -0.0673 | 1.11 | -0.224 | -0.58 | 0.88 | 1.43 | 0.581 | 1.64 | 0.179 | 1.4
GCATATAGGTAATACAAGTTGAAAGTCCGATTGT | 4.35 | 2.61 | 1.06 | 0.954 | 0.423 | 0.787 | 0.733 | 0.761 | 0.554 | 0.148
ATACCAAGGTGATCCTGAGGTCGTTGATACTAAC | 0.567 | 1.08 | 0.87 | 0.266 | 0.931 | 3.21 | 1.41 | 2.34 | 0.52 | 1.39
CGTCCAAGGACAGAGAGGTCAGTGAATGCCGAGT | 0.0804 | 0.561 | -0.629 | -1.01 | 1.79 | 3.01 | 3.16 | 2.48 | 0.679 | 3.33
CGAACGAGGGCATGAGTTGATAGTAAATGCCGAT | 3.01 | 1.98 | -0.123 | 0.201 | -0.00807 | 0.636 | 0.316 | 0.644 | -0.245 | 1.94
CATACAGGGCCAGCTAGGCCAGAGTAGGGACGGC | -0.75 | -0.0426 | -0.139 | -0.903 | -0.651 | -0.993 | -0.765 | -0.772 | -0.751 | 0.645
TTACCACGGTGAGCTGAGGTCGTTGATCCAACTC | -0.205 | 0.363 | -0.296 | -0.157 | -0.455 | 2.07 | 0.241 | 1.07 | -0.639 | 0.544
GCTTACGGGTCAACGGTTATAGCATGAATAGAAT | 4.03 | 4.42 | 2.69 | 0.764 | 1.62 | 3.16 | 0.0463 | 4.02 | 0.362 | 4.08
